Bioassay records deposited in PubChem BioAssay by The Scripps Research Institute Molecular Screening Center.
ULK1 primary = ULK1 kinase inhibitors, primary screen, biochemical, AlphaScreen; Serine/threonine-protein kinase ULK1 (Homo sapiens), O75385; AlphaScreen Atg13 phosphorylation by ULK1, luminescence; inhibition, % at 5.96 µM; hit rate 1.9% among 30,000; AID 1259251, 2017; in the data active = inhibition above about 43%;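 also: 0% = median of compound wells and 100% = no enzyme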
ASK1 primary = ASK1 kinase inhibitors, primary screen, biochemical, AlphaScreen | Mitogen-activated protein kinase kinase kinase 5 (Homo sapiens), Q99683 | AlphaScreen MKK6 phosphorylation by ASK1, luminescence | inhibition, % at 7.44 µM | hit rate 0.99% among 22,000 | AID 1159602, 2016; in the data active = inhibition above about 35%;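 also: 0% = median of compound wells and 100% = no enzyme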
An asterisk follows results filed as active; . = no result shown; ! = not confirmed by another sample. Compounds with a hit are over-represented: about 2.4% of the library has one in this group of screens.

SMILES	ULK1 primary	ASK1 primary
C[C@H]1c2cccc(O)c2C(O)=C2C(=O)[C@]3(O)C(O)=C(C(N)=O)C(=O)[C@@H](N(C)C)[C@@H]3[C@@H](O)[C@@H]21	52.0*	.
Cn1nccc1Nc1ncc(C(=O)Nc2ccc(N3CCOCC3)cc2)s1	-8.9	-9.3
COc1cc2nc(N3CCC(N4CCOCC4)CC3)nc(Nc3ccccc3)c2cc1OC	-7.7	5.2
COc1cc2nc(Nc3ncccn3)nc(Nc3ccc(N4CCOCC4)cc3)c2cc1OC	-7.3	-0.7
Cc1ccc(-c2ncn(-c3ccc(Nc4nccc(-c5cc(C#N)cc(N(C)C)c5)n4)cc3)n2)cn1	-18.2	-37.0
c1cc(Cn2cncn2)cc(Nc2nccc(-c3cncc(N4CCOCC4)c3)n2)c1	55.4*	0.7
CCN(CC)C(=O)C1CCCN(c2nc3ccc(C(=O)NCCc4ccc(O)cc4)cc3s2)C1 (configuration not stated)	6.5	5.0
CN(c1ncccc1CNc1cc(Nc2ccc3[nH]c(=O)oc3c2)ncc1C(F)(F)F)S(C)(=O)=O	39.5	22.6
FC(F)(F)c1ccc(Cn2cnc3c(Nc4ccc(N5CCOCC5)cc4)nc(Nc4ccc(N5CCOCC5)cc4)nc32)cc1	0.5	21.6
NC(=O)c1ccccc1Nc1cc(Nc2ccc(-n3cnc(N4CCOCC4)n3)cc2)ncc1C(F)F	51.5*	-20.8
Cc1cncc2cccc(N3CCN(C(=O)[C@H](C)O)CC3)c12	-0.9	-2.4
c1cc(Nc2cc(NCCN3CCOCC3)ncn2)ncn1	-1.2	-21.9
Clc1ccccc1Nc1cc(Nc2ccccc2Cl)ncn1	0.7	12.4
Cc1cnc(-c2ccc(N3CCOCC3)nc2)nc1NCc1nc2ccccc2[nH]1	6.5	-10.2
O=C(NC1CC1)c1cnc(Nc2ncccn2)s1	44.4*	-2.2
Cc1c(C(=O)N/N=C\c2cccc([N+](=O)[O-])c2)nnn1-c1nonc1N	1.6	.
CC(C)n1cnc2c(Nc3ccccc3)nc(Cl)nc21	30.2	-3.1
c1nc2nc(Nc3ccc(N4CCOCC4)cc3)nc(Nc3ccc(N4CCOCC4)cc3)c2[nH]1	14.1	19.8
COc1ccc(CC(=O)Nc2cc3cc(-c4cnn(C)c4)ccc3cn2)cc1	26.6	24.4
CCN(CC)C(=O)C1CCCN(c2ncc(C(=O)Nc3ccc(N4CCOCC4)cc3)s2)C1 (configuration not stated)	48.5*	-14.6
O=C(NC1CC1)c1ccc(-c2cc(C(=O)NC3CC3)ccn2)cc1	4.1	-19.9
O=C(NCCO)C1CCN(c2ccc(Nc3ccc(C(F)(F)F)cc3)nn2)CC1	46.4*	-11.7
COc1cc2nc(Nc3ccc(N4CCOCC4)cc3)nc(Nc3ccc(OCCN4CCCCC4)cc3)c2cc1OC	-7.5	48.9*
CNC(=O)c1ccccc1Nc1nc(Nc2ccc(-n3cnc(N4CCOCC4)n3)cc2)ncc1Cl	36.1	-27.4
c1ccc(CNc2nc(NCc3cccnc3)nc3nc[nH]c23)cc1	-6.2	-9.8
SMILES	ULK1 primary	ASK1 primary
Cc1ncn(-c2ccc(Nc3ncc(Cl)c(-c4cn[nH]c4)n3)cc2)n1	72.6*	-43.4
FC(F)(F)c1cccc(CNc2nc(N3CCN(c4ccccn4)CC3)nc3c2ncn3C2CCCCC2)c1	-1.1	5.5
Cn1nccc1Nc1ccc(-n2cc(CC(=O)Nc3ccc4c(c3)OCO4)c3ccccc32)nn1	30.3	21.5
Nc1nc(NCc2nc3ccccc3[nH]2)cc(-c2csc3ccccc23)n1	-8.4	-0.5
CNC(=O)c1ccccc1Nc1cc(Nc2ccc(C(=O)N3CCOCC3)cn2)ncc1C(F)(F)F	86.1*	8.3
COc1cccc(-c2nn(CN3CCOCC3)c(=S)n2-c2ccccc2)c1	5.9	.
CCNc1nc(NCc2ccccc2)c2ncn(C3CCCCC3)c2n1	1.0	-12.2
Oc1ccc(CCNc2ncnc3nc(N4CCN(c5ccccn5)CC4)[nH]c23)cc1	-6.2	0.7
COc1ccc([C@@H]2CN(S(C)(=O)=O)C[C@H]2c2nc3ccc(-c4cn[nH]c4)cc3[nH]2)cc1	-7.5	-6.6
NC1CCC(C(=O)Nc2ccc3[nH]ncc3c2)CC1 (configuration not stated)	55.1*!	14.3
Cn1nccc1Nc1cccc(C(=O)Nc2ccc(N3CCOCC3)cc2)n1	44.6*	-28.2
O=C(Nc1ccccc1)c1ccnc(N2CCCC2CO)c1 (configuration not stated)	2.4	-7.1
CCC(=O)c1c(O)cc(O)cc1O	62.0*	.
OCC1CCCN1c1nc(Nc2ccc(N3CCOCC3)cc2)c2ncn(C3CCCCC3)c2n1 (configuration not stated)	52.9*	30.0
CN1CCN(C(=O)c2ccc(-c3cccc(C(=O)NCc4ccccc4)n3)cc2)CC1	70.2*	14.5
CC(C)[C@@H](O)C(=O)N[C@H]1CC[C@@H](C(=O)Nc2ccc3[nH]ncc3c2)C1	1.3	13.2
